Reference: PubChem BioAssay AID1851 (National Center for Advancing Translational Sciences (NCATS), 2009)
Screen size: about 16,000 compounds; about 5,700 (36%) were called active. Roughly 24% stayed inconclusive and do not appear here. The list shows a part of the results. Values without a mark were called inactive. The call rests on the fitted dose curve; in most records, active means well fitted curve in the direction sought with a large enough effect; inconclusive means small, poorly fitted or top-dose-only effect, or effect the other way; inactive means no such curve, though single readings can be large or run the other way.

These molecules were tested against Cytochrome P450 1A2 (Homo sapiens) (UniProt P05177) (assay: Cytochrome panel assay with activity outcomes). Conditions: recombinant CYP, pro-luciferin dealkylation, luminescence, p450-cyp1a2; series mostly up to 57.1 µM.
Sequence of Cytochrome P450 1A2 (Homo sapiens) (P05177 whole entry, looked up): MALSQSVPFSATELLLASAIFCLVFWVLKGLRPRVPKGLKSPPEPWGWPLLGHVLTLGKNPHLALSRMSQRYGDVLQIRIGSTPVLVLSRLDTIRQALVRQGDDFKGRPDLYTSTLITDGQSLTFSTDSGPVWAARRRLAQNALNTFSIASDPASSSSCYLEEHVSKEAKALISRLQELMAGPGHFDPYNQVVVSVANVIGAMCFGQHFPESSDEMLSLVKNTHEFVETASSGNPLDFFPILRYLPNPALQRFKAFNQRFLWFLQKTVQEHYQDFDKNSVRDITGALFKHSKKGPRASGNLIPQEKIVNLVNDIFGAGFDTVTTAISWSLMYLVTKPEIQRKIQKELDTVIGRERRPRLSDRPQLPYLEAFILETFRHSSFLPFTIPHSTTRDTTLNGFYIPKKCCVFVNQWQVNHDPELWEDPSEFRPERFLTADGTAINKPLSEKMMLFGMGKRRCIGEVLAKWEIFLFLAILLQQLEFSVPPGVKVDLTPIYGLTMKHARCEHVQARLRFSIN
On the % scale 0 is the no-effect control and ±100 the full control effect.

SMILES	AC50	activity, negative = inhibition
O=C(c1csnn1)N1CCC2(CC1)CN(Cc1ccncc1)C2	10000 nM (active)	–
COc1ccccc1N1CCNCC1	inactive	–
CCN1C[C@]2(C)CC[C@H](O)[C@@]34[C@@H]5CC6[C@@H](OC)C[C@@](O)([C@@H]5[C@@H]6O)[C@H](C[C@@H]23)[C@H]14	inactive	–
C[C@@]12CC[C@H]3[C@@H](CC=C4C[C@H](OS(=O)(=O)O)CC[C@]43C)[C@H]1CCC2=O	inactive	–
COC(=O)CN1CN(c2ccccc2)C2(CCN(Cc3ccc4ccccc4c3)CC2)C1=O	inactive	–
NC(N)=Nc1ccc2[nH]c3c(c2c1)C[C@]1(O)[C@@H]2Cc4ccc(O)c5c4[C@]1(CCN2CC1CC1)[C@@H]3O5	inactive	–
CCCCn1c(O)c(C=NCCN2CCCCC2)c(=O)[nH]c1=O	inactive	–
NP(N)(=O)NC(=O)c1ccc(F)cc1	inactive	–
COc1ccc2c(c1OC)C(=O)O[C@H]2[C@H]1c2cc3c(cc2CCN1C)OCO3	inactive	–
N[C@H](CCl)C(=O)O	inactive	–
CCCN1CCC[C@H](c2cccc(O)c2)C1	inactive	–
C[C@@H]1Cc2cc3c(cc2C(c2ccc(N)cc2)=NN1)OCO3	5010 nM (active)	–
Cn1c(=O)c2[nH]cnc2n(C)c1=O	inactive	–
O=C1NC(=O)N(CCNc2ncc(C(F)(F)F)cc2Cl)C(=O)C1/C=N/OCc1c(F)cccc1Cl (centres undefined)	inactive	–
C=CCN1C[C@@H](C)N([C@H](c2ccc(C(=O)N(CC)CC)cc2)c2cccc(OC)c2)C[C@H]1C	inactive	–
C=C(C)[C@H]1CC[C@]2(C(=O)O)CC[C@]3(C)[C@@H](CC[C@H]4[C@@]5(C)CC[C@@H](O)C(C)(C)[C@@H]5CC[C@@]43C)[C@H]12	inactive	–
CN[C@H](Cc1ccccc1)c1cccc(OC)c1O	–	-11.6% [at 11.4 µM]
O=C(O)CCCc1ccc(N(CCCl)CCCl)cc1	inactive	–
COC(=O)C(O)(c1c(C)[nH]c2ccccc12)C(F)(F)F (centres undefined)	15800 nM (active)	–
O=C(O)C(C(=O)O)P(=S)(S)c1ccccc1 (centres undefined)	–	-13.3% [at 11.4 µM]
CS(=N)(=O)CC[C@@H](N)C(=O)O (some centres undefined)	inactive	–
Cc1c2ccncc2c(C)c2c1[nH]c1ccccc12	20 nM (active)	–
S=C(S)N1CCCC1	31600 nM (active)	–
C1C[C@@H]2CN(CCCN3CCOCC3)[C@@H](C1)O2	–	-10.8% [at 11.4 µM]
COc1cc(CNC(=O)CCCC/C=C\C(C)C)ccc1O	1580 nM (active)	–

SMILES	AC50	activity, negative = inhibition
N[C@H](Cc1o[nH]c(=O)c1Cl)C(=O)O	inactive	–
CC1CN=C(Nc2cccc3ccccc23)S1 (centres undefined)	2000 nM (active)	–
CC(=O)Nc1ccccc1C(=O)OCc1ccc(C(=O)c2ccccc2)cc1	inactive	–
COc1ccn(C)c(=O)c1C#N	inactive	–
NCc1cc(=O)[nH]o1	inactive	–
C=C1[C@@H]2CC[C@H]3[C@@]4(C)C[C@@H](O[C@@H]5O[C@H](CO)[C@H](OS(=O)(=O)O)[C@@H](OS(=O)(=O)O)[C@@H]5OC(=O)CC(C)C)C[C@@H](C(=O)O)[C@H]4CC[C@@]3(C2)[C@H]1O	–	-10.2% [at 25.6 µM]
CCSc1nnc(C(N)Cc2ccccc2)o1 (centres undefined)	inactive	–
CCOC(=O)c1[nH]c(C)c(C(=O)N2CCC3(CC2)OCCO3)c1C	inactive	–
CN1Cc2c(ccc3c2OCO3)[C@@H]2[C@@H](O)Cc3cc4c(cc3[C@@H]21)OCO4	2510 nM (active)	–
C[C@H](N)[C@@H](O)c1ccccc1	–	0.0945% [at 25.6 µM]
NCCc1ccc(S(=O)(=O)O)cc1[N+](=O)[O-]	–	-6.66% [at 11.4 µM]
O=C(O)C[C@H]1NCc2cc3ccccc3nc21	–	-4.93% [at 2.29 µM]
CC(C)(C)c1o[nH]c(=O)c1C[C@H](N)C(=O)O	inactive	–
CC(NCc1ccc(Cl)cc1)C(O)c1ccccc1 (centres undefined)	14100 nM (active)	–
O=C1C=CC(=O)c2c1ccc1c2ccc2ccccc21	794 nM (active)	–
NC(=O)c1ncn([C@H]2O[C@@H](CO)[C@@H](O)[C@@H]2O)n1	–	2.01% [at 25.6 µM]
COC(=O)C1=CCCN(C)C1	inactive	–
CCN1CCC2(CC1)NC(CO)(CO)CO2	inactive	–
OC(Cn1c2ccccc2c2ccccc21)C[n+]1ccccc1 (centres undefined)	3160 nM (active)	–
c1cc(N2CCCC3(CCNCC3)C2)ccn1	inactive	–
CCN1C[C@@]2(COC)CC[C@H](OC)[C@]34[C@@H]1[C@]1(OCO[C@@]15C[C@@H](OC)C1C[C@H]3[C@H]5[C@@H]1OC)[C@H](O)[C@@H]24	inactive	–
O=C1c2cc([N+](=O)[O-])ccc2-c2ccc3c4ccc5c6c(ccc(c7ccc1c2c73)c64)C(=O)c1cc([N+](=O)[O-])ccc1-5	794 nM (active)	–
CCC(=O)O[C@@](Cc1ccccc1)(c1ccccc1)[C@@H](C)CN(C)C	–	-8.18% [at 25.6 µM]
C[N+](C)(C)CCCCCC[N+](C)(C)C	inactive	–
